# Shown are actives, neighbours in structure and some others; about 9% of the full set was active somewhere.
# BAZ2B block: qHTS Assay for Inhibitors of BAZ2B; Bromodomain adjacent to zinc finger domain protein 2B (Homo sapiens), Q9UIF8; AlphaScreen BAZ2B-H3K14Ac peptide displacement; Potency, µM (doses to about 114 µM), for inactives: at the highest dose activity change, negative = inhibition, actives largely listed as inhibitors; actives 4.4% (n = 360,000); AID 504333, 2011; note: % is set by controls: 0 for no effect and ±100 for the full control effect; nearly all actives have a fitted effect of over 60% in size
#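 AlphaScreen displacement of biotin-H3(5-23)K14Ac peptide (50 nM final) from BAZ2B (50 nM final) in PBS pH 7.4, 0.01% Tween-20; complex preformed 30 min RT, then compounds (top 110 uM) 30 min RT, beads 20 min dark.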
# G9a inh: qHTS Assay for Inhibitors of Histone Lysine Methyltransferase G9a; Histone-lysine N-methyltransferase EHMT2 (Homo sapiens), Q96KQ7; actives 8.8% (n = 350,000); G9a H3K9 monomethylation, AlphaScreen, 2 h; Potency, µM (doses to about 102 µM), for inactives: top-dose activity, negative = inhibition, actives largely listed as inhibitors; AID 504332, 2011; note: % is set by controls: 0 for no effect and ±100 for the full control effect; nearly all actives have a fitted effect of over 75% in size
#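 Chemiluminescent proximity detection of H3K9 monomethylation, read after 10 min bead incubation in the dark. Reaction: 20 nM G9a, 500 nM biotin-H3K9 peptide, 20 uM SAM cofactor, 2 h, room temperature, following 15 min enzyme-compound preincubation.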
# HP1b chromo inh: HTS for Inhibitors of HP1-beta Chromodomain Interactions with Methylated Histone Tails; AlphaScreen HP1-beta / biotin-H3K9me3 peptide binding; actives 0.56% (n = 390,000); Potency, µM (highest dose often 114 µM), for inactives: top-dose activity change, negative = inhibition, most hits filed as inhibitors; note: nearly all actives have a fitted effect of over 70% in size
#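 HP1-beta protein (50 nM final) preincubated 30 min at room temperature with biotinylated H3(1-18)K9me3 peptide (50 nM) in PBS pH 7.4, 0.01% Tween-20, then compound added for 30 min. AlphaScreen streptavidin donor/nickel chelate acceptor beads (10 ug/mL final), 30 min dark, luminescence read.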
# JMJD2A Tudor inh: qHTS Assay for Inhibitors of JMJD2A-Tudor Domain | Lysine-specific demethylase 4A (Homo sapiens), O75164 | Potency, µM (titrated, usually from 114 µM), for inactives: at the highest dose activity change, negative = inhibition, usual class: inhibitors | AlphaScreen JMJD2A-Tudor / H3K4me3 peptide binding | actives 4.4% (n = 390,000); note: % is set by controls: 0 for no effect and ±100 for the full control effect; nearly all actives have a fitted effect of over 50% in size
# PLK1 PBD block: qHTS for Inhibitors of PLK1-PDB (polo-like kinase 1 - polo-box domain): Primary Screen | Serine/threonine-protein kinase PLK1 (Homo sapiens), P53350 | Plk1 PBD binding of FITC phosphopeptide, fluorescence polarization | actives 2.8% (n = 360,000) | AID 720504, 2013 | Potency, µM, for the others: max response, negative = inhibition, hits mostly inhibitors; note: series mostly up to about 57 µM; % is set by controls: 0 for no effect and ±100 for the full control effect; nearly all actives have a fitted effect of over 65% in size
# Target sequence (P53350 whole entry, looked up, the tested form may be a part): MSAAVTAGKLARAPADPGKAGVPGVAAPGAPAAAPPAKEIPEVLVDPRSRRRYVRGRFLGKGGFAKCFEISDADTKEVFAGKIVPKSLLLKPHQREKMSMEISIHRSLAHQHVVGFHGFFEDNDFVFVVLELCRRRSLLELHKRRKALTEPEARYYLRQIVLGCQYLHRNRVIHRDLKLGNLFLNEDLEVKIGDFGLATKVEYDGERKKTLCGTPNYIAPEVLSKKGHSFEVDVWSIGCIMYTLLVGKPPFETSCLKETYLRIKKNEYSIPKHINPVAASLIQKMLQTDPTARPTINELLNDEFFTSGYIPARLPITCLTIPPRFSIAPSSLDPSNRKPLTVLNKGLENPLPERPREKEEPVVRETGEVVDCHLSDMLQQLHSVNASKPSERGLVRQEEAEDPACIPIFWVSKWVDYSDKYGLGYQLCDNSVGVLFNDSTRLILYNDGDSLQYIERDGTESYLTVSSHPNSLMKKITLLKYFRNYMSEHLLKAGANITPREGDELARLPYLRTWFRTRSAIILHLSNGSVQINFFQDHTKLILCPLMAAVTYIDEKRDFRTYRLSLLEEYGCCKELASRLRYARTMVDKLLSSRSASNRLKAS
# 12-LOX inh: Primary qHTS assay for inhibitors of human arachidonate 12S-lipoxygenase (ALOX12): Round 2. Polyunsaturated fatty acid lipoxygenase ALOX12 (Homo sapiens), P18054. purified 12hLO, xylenol orange hydroperoxide absorbance. Potency, µM (series often up to 108 µM), for inactives: top-dose activity change, negative = inhibition, hits mostly inhibitors. actives 1.1% (n = 580,000). AID 1671190, 2021; note: % is set by controls: 0 for no effect and ±100 for the full control effect
#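 Purified human 12hLO (150 nM final) in 25 mM Hepes, 0.01% Triton X-100, pH 7.0 was preincubated 15 min at room temperature with compound. Then 40 uM arachidonic acid was added, 30 min. Hydroperoxide was read by Fe-XO absorbance ratio 573/405 nm.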
# * marks the source's active call; other numbers are inactive results; ? = inconclusive; . = not tested or not shown; [ ] = another dose, or the depositor's remark. Calls come from the whole dose curve; as a rule, active = well fitted curve in the direction sought with a large enough effect; inconclusive = small, poorly fitted or top-dose-only effect, or another doubt; inactive = no such curve, though single readings can be large; an effect the other way counts as inactive or inconclusive. Potency is the fitted concentration of half-maximal effect.
SMILES,BAZ2B block,G9a inh,HP1b chromo inh,JMJD2A Tudor inh,PLK1 PBD block,12-LOX inh
CCCS(=O)(=O)c1c(S(=O)(=O)CCC)c2c3ccccc3ccn2c1C(=O)OC,-6%,?,48%,-16%,-7%,-2%
COc1ccc(NC2c3ncccc3C(=O)N2Cc2ccccc2)c(OC)c1 (configuration not stated),?,13µM*,-15%,25µM*,-19%,?
C[C@H](NC(=O)c1ncn2c1c(=O)[nH]c1ccccc12)c1ccccc1,.,.,.,.,-12%,8%
COc1ccc(Cl)c(NC(=O)c2sc3nc(-c4ccncc4)ccc3c2N)c1,.,.,.,.,.,4%
COc1ccccc1N1CCN(S(=O)(=O)c2ccc(-n3cnnn3)c(C)c2)CC1,4%,?,26%,-17%[57.1 µM],-13%,-29%
O=C1NN(c2ccccc2)C(=O)/C1=C\c1coc2ccc(O)cc2c1=O,-37%,14%[12.7 µM],-9%,-27%,?,?
CSc1ccccc1OCc1cc(C(=O)N2CCN(Cc3nccn3C)CC2)no1,-19%,47%,-17%,?,-5%,11%
O=C(CNCc1ccccc1)Nc1ccc(Oc2ccccc2)cc1,-7%,21%[12.7 µM],39%,2%,-8%,10%
O=C(c1cccc(Cl)c1)N1CCC2(CC1)Cc1ccccc1NC2=O,.,.,.,.,.,15%
CC(=C\c1ccccc1)/C=C1/SC(=S)N(CCC(=O)O)C1=O,?,6%[2.33 µM],5%,?,-30%,-12%
O=C(O)Cc1sc(Nc2ccc(F)cc2)nc1-c1cccs1,?,8.9µM*,?,?,?,?
Cc1noc(C)c1C(=O)Nc1ccc(S(=O)(=O)N2CCC(C)CC2)cc1,-6%,22µM*,33%,-11%,-1%,-29%
COc1ccccc1NS(=O)(=O)c1cc(NC(=O)CCC2CCCC2)ccc1N1CCOCC1,?,1.4µM*,36%,-15%,-8%,2%
NS(=O)(=O)c1ccc(NC(=O)COC(=O)CSc2n[nH]c(-c3ccccc3)n2)cc1,-8%,32µM*,35%,-6%,-18%,-14%
COc1ccc(O[C@H]2C=C[C@@H](c3ccccc3)O[C@@H]2CO/N=C(\C)CCN2CCCCc3nc(C)c(C)cc32)cc1,?,40µM*,.,.,.,-5%
COc1ccc2cc3cc(C(=O)NCCN4CCN(c5ccccc5F)CC4)oc3nc2c1,-29%,15%[12.7 µM],10%,-15%,-2%,0%[57.4 µM]
c1ccc(NNC2=NCCCCC2)cc1,0%,2.5µM*,36%,-6%,?,?
C=CCc1ccc(OCCOCCOc2cccc3ccc(C)nc23)c(OC)c1,28µM*,3.5µM*,16µM*,1.1µM*,-6%,?
CC(=O)c1ccc(S(=O)(=O)N(C)CC(=O)Nc2ccc(C)cc2)cc1,-4%,20%[59 µM],33%,6%,3%,196%
COc1ccc([N+](=O)[O-])cc1NC(=S)Nc1ccccc1,-9%,?,9%,-22%,-30%,?
O=C(CSc1ncnc2scc(-c3ccccc3)c12)N1CCN(Cc2ccc3c(c2)OCO3)CC1,?,45µM*,?,?,-15%,5%
COc1ccc(S(=O)(=O)NCC(c2cccnc2)N2CCN(c3ccccc3)CC2)cc1C (configuration not stated),?,50µM*,-13%,?,-5%,7%
CCN(CC)S(=O)(=O)c1ccc(OCCNS(C)(=O)=O)cc1,9%,-38%,-15%,11µM*,3µM*,2%
Cc1cccc(N2CCN(C(=O)c3ccc(N4CCCC4=O)cc3)CC2C)c1 (configuration not stated),-30%,38%[0.501 µM],46%,-26%,-9%,0%[57.4 µM]
O=C(Oc1ccc(C(=S)N2CCOCC2)cc1)c1cc([N+](=O)[O-])cc([N+](=O)[O-])c1,-27%,35µM*,40%,-32%,-24%,-16%
SMILES,BAZ2B block,G9a inh,HP1b chromo inh,JMJD2A Tudor inh,PLK1 PBD block,12-LOX inh
O=C(NC(=S)Nc1ccccc1N1CCCC1)c1ccc([N+](=O)[O-])cc1,11µM*,11µM*,22µM*,25µM*,-14%,?
CC1(C)Cc2c(C#N)c(OCC(=O)c3ccc(Cl)cc3)nc(-c3ccoc3)c2CO1,37%,?,27%,1%,-21%,?
Cc1cccc(N(C(=O)c2snc(C(N)=O)c2N)C(C(=O)NCC2CCCO2)c2ccc(N(C)C)cc2)c1C (configuration not stated),28µM*,50µM*,-10%,-27%,4%,-19%
CCOc1cc(N2C(=O)CC3CS(=O)(=O)CC32)c(OCC)cc1NC(=O)c1ccccc1 (configuration not stated),-2%,-32%[2.33 µM],?,?,3µM*,-3%
COc1ccc(-c2cc(C(F)(F)F)nc(NCc3ccccc3)n2)cc1,175%,187%[59 µM],205%,115%,.,-19%
COc1ccccc1NS(=O)(=O)c1ccc(NC(=O)CCNC(=O)c2ccco2)cc1,-12%,?,15%,-17%,-5%,-2%
COCc1nnc(NC(=O)CCS(=O)(=O)c2ccccc2)s1,?,45µM*,?,-9%,?,3%
COc1cccc(CNC(=O)c2ccc(CS(=O)c3ccccc3Cl)o2)c1 (configuration not stated),.,.,.,.,.,13%
CC(C)(C)N=Cc1cc(Br)ccc1O,.,.,.,.,.,56µM*
C/C(=N\Nc1ccc(Cl)c(C(=O)O)c1)c1ccc(N2CCOCC2)cc1,-11%,40µM*,-13%,-28%,?,?
CC(/C=C1\SC(=S)N(CC(=O)O)C1=O)=C\c1ccccc1,-16%,12%[59 µM],-1%,-17%,?,29%

# Screening data deposited in PubChem BioAssay by National Center for Advancing Translational Sciences (NCATS).
